In the supplement of paper PMC8728848:
The sample as a whole holds a higher share of the strongest signals than the screen did.

Legend:
Experiment in all cases: glycan array binding signal (z-score within array); higher = stronger binding
Conditions in all cases: glycan notation: IUPAC condensed, linker removed
[1] = biological target: Fuc(a1-2)Gal(b1-3)GalNAc(a1-3)[Fuc(a1-2)]Gal(b1-4)GlcNAc
Outline: (§1)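 Glycan array binding is given as a within-array Z-score, which can be read as non-binding when negative. The arrays, 3228 of them, came from the Consortium for Functional Glycomics database and were retained only where the protein sequence was available. Z-scores were averaged across arrays of the same protein sequence at different concentrations or buffers and across linkers.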

[2] = biological target: Fuc(a1-2)Gal(b1-3)GlcNAc(b1-3)[Neu5Ac(a2-6)Gal(b1-4)GlcNAc(b1-6)]Gal(b1-4)Glc
Outline: as §1

[3] = biological target: Fuc(a1-2)[Gal(a1-3)]Gal(b1-3)GlcNAc
Outline: as §1

[4] = biological target: Fuc(a1-2)[Gal(a1-3)]Gal(b1-3)GlcNAc(b1-3)GalNAc
Outline: as §1

[5] = biological target: Fuc(a1-2)[Gal(a1-3)]Gal(b1-4)GlcNAc(b1-3)[Fuc(a1-2)[Gal(a1-3)]Gal(b1-4)GlcNAc(b1-6)]GalNAc
Outline: as §1

[6] = biological target: Fuc(a1-2)[GalNAc(a1-3)]Gal(b1-3)GlcNAc
Outline: as §1

[7] = biological target: Fuc(a1-2)[GalNAc(b1-3)]Gal
Outline: as §1

[8] = biological target: Fuc(a1-3)[Gal(b1-4)]Glc6S
Outline: as §1

Gal(a1-3)Gal = biological target: Gal(a1-3)Gal
Outline: as §1

[9] = biological target: Gal(a1-4)Gal(b1-4)GlcNAc(b1-2)Man(a1-3)[Gal(a1-4)Gal(b1-4)GlcNAc(b1-2)Man(a1-6)]Man(b1-4)GlcNAc(b1-4)GlcNAc
Outline: as §1

Gal(b1-2)Gal = biological target: Gal(b1-2)Gal
Outline: as §1

[10] = biological target: Gal(b1-3)GalNAc(b1-3)Gal(a1-4)Gal(b1-4)Glc
Outline: as §1

[11] = biological target: Gal(b1-3)GalNAc(b1-4)[Neu5Ac(a2-3)]Gal(b1-4)Glc
Outline: as §1

[12] = biological target: Gal(b1-3)GlcNAc(b1-6)Gal(b1-4)GlcNAc
Outline: as §1

[13] = biological target: Gal(b1-3)[Fuc(a1-4)]GlcNAc(b1-3)Gal(b1-4)[Fuc(a1-3)]GlcNAc
Outline: as §1

[14] = biological target: Gal(b1-4)GlcNAc(b1-2)Man(a1-3)[Gal(b1-4)GlcNAc(b1-2)Man(a1-6)]Man(b1-4)GlcNAc(b1-4)[Fuc(a1-6)]GlcNAc
Outline: as §1

[15] = biological target: Gal(b1-4)GlcNAc(b1-2)[Gal(b1-4)GlcNAc(b1-4)]Man(a1-3)[GlcNAc(b1-4)][Gal(b1-4)GlcNAc(b1-2)Man(a1-6)]Man(b1-4)GlcNAc(b1-4)GlcNAc
Outline: as §1

[16] = biological target: Gal(b1-4)GlcNAc(b1-3)Gal(b1-4)GlcNAc(b1-3)Gal(b1-4)GlcNAc(b1-2)Man(a1-3)[Gal(b1-4)GlcNAc(b1-3)Gal(b1-4)GlcNAc(b1-3)Gal(b1-4)GlcNAc(b1-2)Man(a1-6)]Man(b1-4)GlcNAc(b1-4)[Fuc(a1-6)]GlcNAc
Outline: as §1

[17] = biological target: Gal(b1-4)GlcNAc(b1-6)[Gal(b1-4)GlcNAc(b1-3)]GalNAc
Outline: as §1

Gal3S(b1-3)GalNAc = biological target: Gal3S(b1-3)GalNAc
Outline: as §1

Gal4S6S(b1-4)GlcNAc = biological target: Gal4S6S(b1-4)GlcNAc
Outline: as §1

[18] = biological target: GlcNAc(a1-4)Gal(b1-4)GlcNAc(b1-3)Gal(b1-4)GlcNAc
Outline: as §1

B1: Di AAL2 (Agrocybe aegerita) (protein)
chain: MTSNVITQDLPIPVASRGFADIVGFGLDGVVIGRNAVNLQPFLAVKNFAQNAGGWLTTKHVRLIADTTGTGKGDIVGFGNAGVYVSVNNGKNTFADPPKMVIANFGYDAGGWRVEKHLRYLADIRKIGRADIIGFGEKGVLVSRNNGGLNFGPATLVLKDFGYDAGGWRLDRHLRFLADVTGNGHLDIVGFGDKHVFISRNNGDGTFAPAKSVIDNFCIDAGGWKIGDHPRFVADLTGDGTADIIGCGKAGCWVALNNGGGVFGQVKLVINDFGTDKGWQAAKHPRFIADLTGNGRGDVVGFGNAGVYVALNNGDGTFQSAKLVLKDFGVQQGWTVSKHRRFVVDLTGDGCADIIGFGEKETLVSYNDGKGNFGPVKALTNDFSFSGGKWAPETTVCWMANLDSSRHPAPAPMTSNVITQDLPIPVASRGFADIVGFGLDGVVIGRNAVNLQPFLAVKNFAQNAGGWLTTKHVRLIADTTGTGKGDIVGFGNAGVYVSVNNGKNTFADPPKMVIANFGYDAGGWRVEKHLRYLADIRKIGRADIIGFGEKGVLVSRNNGGLNFGPATLVLKDFGYDAGGWRLDRHLRFLADVTGNGHLDIVGFGDKHVFISRNNGDGTFAPAKSVIDNFCIDAGGWKIGDHPRFVADLTGDGTADIIGCGKAGCWVALNNGGGVFGQVKLVINDFGTDKGWQAAKHPRFIADLTGNGRGDVVGFGNAGVYVALNNGDGTFQSAKLVLKDFGVQQGWTVSKHRRFVVDLTGDGCADIIGFGEKETLVSYNDGKGNFGPVKALTNDFSFSGGKWAPETTVCWMANLDSSRH
In the case of B1, the “glycan array binding signal (z-score)” value [1] is reported as -0.31, the “glycan array binding signal (z-score)” value [2] is reported as -0.337 and the “glycan array binding signal (z-score)” value [3] is reported as -0.338. The “glycan array binding signal (z-score)” value [4] was -0.312, the “glycan array binding signal (z-score)” value [5] was -0.292 and the “glycan array binding signal (z-score)” value [6] was -0.172. For the same binder, the “glycan array binding signal (z-score)” value [7] was -0.337, the “glycan array binding signal (z-score)” value [8] was -0.322 and the “glycan array binding signal (z-score)” value (Gal(a1-3)Gal) was -0.332. The “glycan array binding signal (z-score)” value [9] was 5.32, the “glycan array binding signal (z-score)” value (Gal(b1-2)Gal) was -0.333 and the “glycan array binding signal (z-score)” value [10] was -0.331. For the same binder, the “glycan array binding signal (z-score)” value [11] was -0.314, the “glycan array binding signal (z-score)” value [12] was -0.333 and the “glycan array binding signal (z-score)” value [13] was -0.331. For the same binder, the “glycan array binding signal (z-score)” value [14] was -0.343, the “glycan array binding signal (z-score)” value [15] was -0.313 and the “glycan array binding signal (z-score)” value [16] was -0.209. For the same binder, the “glycan array binding signal (z-score)” value [17] was -0.313, the “glycan array binding signal (z-score)” value (Gal3S(b1-3)GalNAc) was -0.334 and the “glycan array binding signal (z-score)” value (Gal4S6S(b1-4)GlcNAc) was -0.338. For the same binder, the “glycan array binding signal (z-score)” value [18] was 2.68.
